PubChem BioAssay (NCI)
Values joined by “and” are separate entries in the source; they are usually repeats but may differ in a detail not shown here. Equal values may be shown once. About 83,000 compounds went through this panel and 20% of them were active in at least one assay; those are over-represented in the sample as a whole.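 Plates (96-well) were seeded with cells, treated with compound at one concentration, and incubated for 48 hours before percent growth was determined.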 A number with no mark means an inactive call. Active and inactive are the calls of the source. How the source made its calls: active means growth percent below 10; inactive means the rest.

tested on: HL-60(TB) leukemia; test: NCI-60 one-dose screen, 48 h (100 = growth as untreated, 0 = no growth, -100 = all killed); conditions: 10 µM unless noted

Structure (SMILES) | growth
Cc1noc2c(Cc3ccccc3)nn(CC(=O)N/N=C/c3ccc(Br)cc3)c(=O)c12 | 100%
Cc1ccc(Nc2nnc(-c3c[nH]c4ccccc34)o2)c(C)c1 | 1.4% (active)
Cn1cc(-c2cc(N)n3nc(-c4c[nH]c5ccc(Br)cc45)cc3n2)c2cc(Br)cnc21 | -44.2% (active)
C=C1CC[C@@H]2[C@]3(C)COC(c4cn(-c5ccccc5)nc4-c4cccc([N+](=O)[O-])c4)O[C@@H]3CC[C@@]2(C)[C@@H]1C/C=C1/C(=O)OC[C@H]1O (stereo partly specified) | 12.6%
CS(=O)(=O)Nc1cccc(-n2c(COc3ccc(OC(F)(F)F)cc3)nc3ccccc32)c1 | 111% and 95.1%
CCOC(=O)C1=C(N)N(c2ccccc2)C2=C(C(=O)CC(C)(C)C2)C1c1ccccc1Cl (stereo unspecified) | -23% (active)
O=C(c1ccc(OCCN2CCOCC2)cc1)C1[C@H](c2ccc(Cl)cc2)[C@@H](c2ccccc2)NC12C(=O)Nc1ccc(Br)cc12 (stereo partly specified) | -28.5% (active)
CC12CC[C@@H]3[C@]4(C)COC(c5cn[nH]c5-c5cccc(Br)c5)O[C@@H]4CC[C@@]3(C)[C@@H]1CC(C1=CCOC1=O)O2 (stereo partly specified) | 13%
CC(Nc1ncnc2ccc(-c3ccc4oc(N)nc4c3)cc12)c1ccccc1 (stereo unspecified) | -71.4% (active)
COc1ccc(C(=O)CSc2nnc(-c3c[nH]c4ccccc34)n2-c2ccccc2)cc1 | 81.3%
CC[C@]12C=CCN3CC[C@]4(C(=C(C(=O)OC)C1)Nc1cc(OC)c([C@@H]5[C@H]6O[C@H]6[C@@]6(CC)CC(C(=O)OC)=C7Nc8cc(OC)ccc8[C@@]78CCN5[C@@H]68)cc14)[C@@H]32 | 25%
